# PKM2 act: activators of human pyruvate kinase M2; purified PKM2, Kinase-Glo ATP luminescence, activation; response scale: 0% is enzyme alone, no compound; Potency, µM (highest dose often 57.5 µM), for inactives: at the highest dose activation, actives largely listed as activators; 260,000 compounds, 0.34% hits; AID 1631; also: nearly all actives have a fitted effect of over 55% in size
#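 Purified hPK-M2 (>95%) run at intermediate activity with 0.1 mM ADP and 0.5 mM PEP in 50 mM imidazole pH 7.2, KCl, MgCl2; 1 h room temperature. ATP formed read by Kinase-Glo luminescence; normalized to uninhibited and no-enzyme controls.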
# JMJD2E inh: inhibitors of human JMJD2E histone demethylase; Potency, µM (doses to about 57.1 µM), without a hit: top-dose activity change, negative = inhibition, usual class: inhibitors; JMJD2E catalytic domain, FDH-coupled NADH fluorescence (FDH is formaldehyde dehydrogenase); 230,000 compounds, 1.6% hits; active = well fitted inhibition curve with a large enough effect, not every such curve was filed as active; inconclusive = small, poorly fitted or top-dose-only effect, or another doubt; inactive = no such curve, though single readings can be large or run the other way;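 also: 0% = wells with enzyme and -100% = buffer wells without enzyme; nearly all actives have a fitted effect of over 50% in size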
# APE1 inh: inhibitors of human APE1 endonuclease; recombinant APE1, TAMRA/BHQ-2 abasic DNA cleavage fluorescence; Potency, µM (top dose mostly 65.8 µM), for the others: top-dose activity change, negative = inhibition, hits mostly inhibitors; 350,000 compounds, 0.35% hits;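 also: plate controls were vehicle for no effect and reference inhibitor for full effect; nearly all actives have a fitted effect of over 55% in size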
#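 Readout is kinetic fluorescence (ex 525, em 598 nm) from cleavage of 50 nM TAMRA/BHQ-2 THF abasic duplex by 0.75 nM APE1, compound added 15 min beforehand at RT.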
# BLM helicase inh: inhibitors of human Bloom syndrome helicase BLM. P54132. recombinant BLM DNA unwinding, fluorescence dequenching. Potency, µM (series often up to 56.1 µM), for inactives: top-dose activity change, negative = inhibition, most hits filed as inhibitors. 350,000 compounds, 0.2% hits;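 also: plate controls were vehicle for no effect and no enzyme for full effect; nearly all actives have a fitted effect of over 35% in size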
# RECQ1 inh-1: RECQ1 (human) helicase inhibition; Potency, µM (titrated, usually from 57.3 µM), inactives show top-dose activity, negative = inhibition, usual class: inhibitors; AID 2549; RECQ1 DNA unwinding, red fluorescence kinetic read; P46063; 240,000 compounds, 0.54% hits;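 also: plate controls were vehicle for no effect and no enzyme for full effect; nearly all actives have a fitted effect of over 30% in size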
# Target sequence (P46063 whole entry, looked up): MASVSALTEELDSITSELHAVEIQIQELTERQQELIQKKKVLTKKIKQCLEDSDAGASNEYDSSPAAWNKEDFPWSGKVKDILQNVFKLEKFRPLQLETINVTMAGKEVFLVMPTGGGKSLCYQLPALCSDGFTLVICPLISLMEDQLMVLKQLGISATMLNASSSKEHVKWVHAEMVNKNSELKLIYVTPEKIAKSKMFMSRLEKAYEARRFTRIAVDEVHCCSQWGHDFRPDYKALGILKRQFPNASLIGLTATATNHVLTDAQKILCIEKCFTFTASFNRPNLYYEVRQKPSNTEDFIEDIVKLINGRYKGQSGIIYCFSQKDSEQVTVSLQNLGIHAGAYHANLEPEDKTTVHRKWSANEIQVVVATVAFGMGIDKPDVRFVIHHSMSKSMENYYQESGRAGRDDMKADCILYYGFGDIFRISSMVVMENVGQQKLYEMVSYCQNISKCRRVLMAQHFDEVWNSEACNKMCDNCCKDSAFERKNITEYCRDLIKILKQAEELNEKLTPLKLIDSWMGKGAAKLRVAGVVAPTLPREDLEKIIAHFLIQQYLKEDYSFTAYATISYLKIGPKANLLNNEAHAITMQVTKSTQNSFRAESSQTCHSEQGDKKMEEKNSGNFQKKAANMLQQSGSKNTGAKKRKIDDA
#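 RECQ1T1 50 nM; forked duplex (20 bp + 30-nt ss tails) 200 nM, ATP 2 mM final; pH 8.0, 2 mM MgCl2, 2.5 ug/ml poly(dI-dC); 15 min compound preincubation; discontinuous kinetic read over 2 h at RT.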
# RECQ1 inh conf: confirmation of human RECQ1 helicase inhibitors. shares compounds with RECQ1 inh-1. RECQ1 helicase DNA unwinding, fluorescence. Potency, µM (series often up to 229 µM), inactives show top-dose activity change, negative = inhibition, most hits filed as inhibitors. 610 compounds, 28% hits. AID 2708; also: nearly all actives have a fitted effect of over 45% in size
# ADP FP counter: ADP displacement flagged in RECQ1 inhibitor counter-screen. 530 compounds, 27% hits. ADP fluorescence polarization displacement counterscreen. shares compounds with RECQ1 inh-1. Potency, µM (series often up to 228 µM), for the others: at the highest dose activity change, negative = inhibition, most hits filed as inhibitors; also: nearly all actives have a fitted effect of over 45% in size
# RECQ1 inh-2: blocks human RECQ1 DNA unwinding. shares compounds with RECQ1 inh-1. recombinant RECQ1 DNA unwinding, red fluorescence. Potency, µM (series often up to 119 µM), inactives show top-dose activity, negative = inhibition, most hits filed as inhibitors. 1,100 compounds, 15% hits. AID 504841; also: nearly all actives have a fitted effect of over 50% in size
# The depositor's hits bear a star; i = inactive; ? = inconclusive; · = not tested or not shown; ! = a repeat was not active; [ ] = dose if it differs, or a comment. This is one part of a sample in which hits are shown more often than they occur. Unless noted, calls follow the shape of the dose curve; as a rule, active = well fitted curve in the direction sought with a large enough effect; inconclusive = small, poorly fitted or top-dose-only effect, or another doubt; inactive = no such curve, though single readings can be large; an effect the other way counts as inactive or inconclusive. Unless noted, % is scaled to controls: 0 for no effect and ±100 for the full control effect; potency is read from the fitted curve at half-maximal effect.
SMILES,PKM2 act,JMJD2E inh,APE1 inh,BLM helicase inh,RECQ1 inh-1,RECQ1 inh-2,others
NC(=NCc1ccc(Cl)cc1Cl)NC(=O)c1nc(Cl)c(N)nc1N,·,·,-9%,·,i,·,
Cc1cc2nc3c(=O)[nH]c(=O)nc-3n(CC(O)C(O)C(O)CO)c2cc1C (stereo not drawn),·,?,?,-5%,35µM*!,·,RECQ1 inh conf=112µM*;ADP FP counter=45µM*
Cc1ccc(C)c(-c2nc3ccc(N)cc3[nH]2)c1,1%,?,0%,-6%,?,·,RECQ1 inh conf=16%[114 µM];ADP FP counter=?
CC(=O)Nc1nonc1NC(C)=O,-4%,12%,1%,2%,-8%,·,
COc1cccc(-c2nc3c(C#N)c[nH]n3c2NC2CCCCC2)c1,·,·,·,-6%,·,·,
CC1=C(c2ccc(NN=C(C#N)C#N)cc2)NNC(=O)C1,·,·,·,-18%,·,·,
Cc1ccc(O)c(N=Cc2cc(Cc3ccccc3)cc([N+](=O)[O-])c2O)c1,-6%,28µM*,-12%,-22%,13µM*,?,RECQ1 inh conf=56µM*;ADP FP counter=45µM*
C=C1C=CS(=O)(=O)N(C(C)C(=O)OC)C1 (stereo not drawn),·,·,-1%,0%,?,·,
COc1ccc(/C=C(\NC(=O)c2ccc(OC)cc2)C(=O)NC(CCSC)C(=O)O)cc1 (stereo not drawn),-1%,-1%,-1%,-3%,i,·,RECQ1 inh conf=-1%;ADP FP counter=-12%
COc1ccc(CCNc2ncnc3c2[nH]c2cc(OC)c(OC)cc23)cc1OC,1%,?,?,-14%,14µM*,?,RECQ1 inh conf=?;ADP FP counter=-23%[91.9 µM]
CCOc1cc(/C=C(/NC(C)=O)C(=O)O)cc(Cl)c1OCc1cccc(Br)c1,-5%,0%,20%,-2%,-3%,·,RECQ1 inh conf=?;ADP FP counter=-9%
Cc1cccc(C)c1NC(=O)Cn1c(=O)n(Cc2ccco2)c(=O)c2ccc(C(=O)NC3CCCC3)cc21,·,·,·,1%,·,·,
CN1/C(=C\C=C2/SC(=S)N(CC(=O)O)C2=O)C(C)(C)c2ccccc21,-16%,-7%,25µM*,14µM*,25µM*,·,RECQ1 inh conf=40µM*;ADP FP counter=3.2µM*
COC(=O)c1ccc(C)c(NC(=O)c2ccc(Cn3cc([N+](=O)[O-])cn3)o2)c1,1%,0%,2%,0%,i,·,
COc1ccc(OCCOc2ccccc2[N+](=O)[O-])cc1,-6%,1%,-2%,-7%,-3%,·,
CC(=O)Nc1ccc(Nc2nc(-c3cc4ccccc4oc3=O)cs2)cc1,0%,·,17%,-7%,·,·,
O=c1cc(-c2cccc(O)c2)oc2cc(O)ccc12,·,0%,-5%,-8%,i,·,
O=C(Nc1cccc(S(=O)(=O)NC2=NCCC2)c1)c1cc(-c2ccco2)nc2ccccc12,?,?,7.9µM*,10µM*,11µM*,?,RECQ1 inh conf=14µM*;ADP FP counter=40µM*
CCCCCCCCCCOc1cc(OCCCCCCCCCC)cc(N(CC(=O)O)CC(=O)O)c1,·,·,1%,?,-4%,·,
C=C1C=C(C(F)F)n2ncc(C(=O)Nc3ccc(C(C)CC)cc3)c2N1 (stereo not drawn),·,·,40%,·,·,·,
Cc1[nH]c2ccccc2c1CN1CCN(c2ccccn2)CC1,-1%,-1%,-3%,2%,-5%,·,
O=C(O)c1cccc(N2C(=O)/C(=C/c3ccc(SCc4ccc(Cl)cc4)o3)SC2=S)c1,-6%,22µM*,10µM*,113%,22µM*,·,RECQ1 inh conf=-87%[114 µM]
Cc1ccc(/C=C2\SC(=S)N(Cc3ccccc3)C2=O)o1,5%,-23%,-3%,-10%,18µM*,·,RECQ1 inh conf=?;ADP FP counter=34%[91.9 µM]

# High-throughput results: PubChem BioAssay, National Center for Advancing Translational Sciences (NCATS)
